Laboratory results: PubChem BioAssay (EPA / NIEHS)
Inconclusive results are not listed. Active and inactive are the calls of the source. Rule for the calls, unless noted: active = hit-call score of the fitted dose curve at least 0.9, where 1 is the maximum; inconclusive = response in the unintended direction; inactive = score below 0.9.

Tests used:
[1] = ATG_TAL_CIS: Attagene CIS-FACTORIAL HepG2 Assay for human TAL Basal Promoter (AID 2282966; active = hit-call score of the fitted dose curve at least 0.9, where 1 is the maximum; inactive = score below 0.9;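 note: background control endpoint measuring basal TAL promoter reporter mRNA not a specific factor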); details: HepG2 Attagene cis-factorial TAL promoter reporter; actives raise or lower the signal
Summary of the method: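 Background-control endpoint: basal TAL promoter reporter transcripts in transiently transfected HepG2, measured 24 h after dosing. Read-out by RT-PCR with fluorescent primer extension and capillary electrophoresis; gain or loss of signal fitted relative to DMSO.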

[2] = ATG_TGFb_CIS: Attagene CIS-FACTORIAL HepG2 Assay for human Transforming Growth Factor (TGF) (AID 2282967; active = hit-call score of the fitted dose curve at least 0.9, where 1 is the maximum; inactive = score below 0.9); details: HepG2 Attagene CIS TGFb reporter, mRNA transcription; actives raise or lower the signal
Summary of the method: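 Cells were dosed for 24 hours, after which total RNA was reverse-transcribed and reporter sequences amplified, labeled and sized by capillary electrophoresis. Activity was fitted in both directions against DMSO.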

[3] = molecular target: Nuclear receptor subfamily 1 group I member 3 (Homo sapiens) (UniProt Q14994); experiment: ATG_CAR_TRANS: Attagene TRANS-FACTORIAL HepG2 Assay for human Constitutive Androstane Receptor (CAR) (AID 2282969); details: HepG2 Attagene TRANS-FACTORIAL CAR reporter;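 note: activators raise reporter mRNA above DMSO so AC50 marks induction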
Nuclear receptor subfamily 1 group I member 3 (Homo sapiens), sequence (Q14994 whole entry, looked up, the tested form may be a part): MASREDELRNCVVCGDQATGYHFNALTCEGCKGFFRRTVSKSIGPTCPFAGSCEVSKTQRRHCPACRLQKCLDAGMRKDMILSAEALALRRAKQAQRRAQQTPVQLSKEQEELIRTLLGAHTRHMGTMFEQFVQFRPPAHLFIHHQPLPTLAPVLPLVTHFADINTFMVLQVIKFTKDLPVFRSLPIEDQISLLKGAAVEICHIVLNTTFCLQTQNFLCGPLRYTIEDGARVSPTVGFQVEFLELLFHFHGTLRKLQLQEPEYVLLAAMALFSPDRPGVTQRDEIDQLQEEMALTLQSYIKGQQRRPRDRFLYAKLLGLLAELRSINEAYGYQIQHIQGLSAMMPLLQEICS
Summary of the method: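 Signal is reporter mRNA induction relative to DMSO, measured 24 h after dosing by RT-PCR with fluorescent primer extension and capillary electrophoresis. Human HepG2 liver cells carried transiently transfected chimeric NR-Gal4/GAL4-UAS reporter constructs.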

[4] = molecular target: X-box-binding protein 1 (Homo sapiens) (UniProt P17861); experiment: ATG_Xbp1_CIS: Attagene CIS-FACTORIAL HepG2 Assay for human X-box Binding Protein 1 (XBP1) (AID 2282972; active = hit-call score of the fitted dose curve at least 0.9, where 1 is the maximum; inactive = score below 0.9); details: HepG2 XBP1 cis-element reporter, Attagene multiplex; actives raise or lower the signal
X-box-binding protein 1 (Homo sapiens), sequence (P17861 whole entry, looked up): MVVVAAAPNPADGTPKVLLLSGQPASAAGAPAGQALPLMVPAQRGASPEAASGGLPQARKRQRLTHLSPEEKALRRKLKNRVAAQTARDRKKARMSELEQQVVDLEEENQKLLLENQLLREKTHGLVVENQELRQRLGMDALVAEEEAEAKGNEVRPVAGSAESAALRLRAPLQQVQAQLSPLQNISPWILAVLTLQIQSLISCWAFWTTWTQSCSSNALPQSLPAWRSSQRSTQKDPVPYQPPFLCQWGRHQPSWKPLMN
Summary of the method: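 Reporter transcripts were quantified by RT-PCR with fluorescent primer extension and capillary electrophoresis after 24 h chemical exposure. Cells: transiently transfected HepG2 carrying cis-regulated reporter constructs; data fitted bidirectionally relative to DMSO.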

[5] = ATG_M_19_TRANS: Attagene TRANS-FACTORIAL HepG2 Assay for M19 Transcription Factor (Internal Marker) (AID 2282974); details: HepG2 Attagene TRANS-FACTORIAL M19 internal marker reporter
Summary of the method: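 Gain-of-signal in reporter mRNA, relative to DMSO, was scored from capillary electrophoresis fluorescence. HepG2 cells carried transiently transfected multiple reporter transcription units and were incubated with test chemicals for 24 h.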

[6] = ATG_Hpa5_TRANS: Attagene TRANS-FACTORIAL HepG2 Assay for human GAL4-Hpa5 Hepatocyte Transcription Factor Basal Promoter (AID 2282975); details: HepG2 Attagene GAL4-Hpa5 transcription reporter;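 note: hits are increases in reporter mRNA over DMSO baseline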
Summary of the method: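 Gain-of-signal versus DMSO is fitted for reporter mRNA quantified by RT-PCR and capillary electrophoresis after 24 h exposure. This endpoint is an internal background marker in transiently transfected HepG2 cells carrying GAL4-UAS reporter units.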

[7] = molecular target: Hepatocyte nuclear factor 4-alpha (Homo sapiens) (UniProt P41235); experiment: ATG_HNF4a_TRANS: Attagene TRANS-FACTORIAL HepG2 Assay for human Hepatocyte Nuclear Factor 4 alpha (HNF4a) (AID 2282982); details: HepG2 HNF4a transactivation reporter, mRNA readout
Hepatocyte nuclear factor 4-alpha (Homo sapiens), sequence (P41235 whole entry, looked up, the tested form may be a part): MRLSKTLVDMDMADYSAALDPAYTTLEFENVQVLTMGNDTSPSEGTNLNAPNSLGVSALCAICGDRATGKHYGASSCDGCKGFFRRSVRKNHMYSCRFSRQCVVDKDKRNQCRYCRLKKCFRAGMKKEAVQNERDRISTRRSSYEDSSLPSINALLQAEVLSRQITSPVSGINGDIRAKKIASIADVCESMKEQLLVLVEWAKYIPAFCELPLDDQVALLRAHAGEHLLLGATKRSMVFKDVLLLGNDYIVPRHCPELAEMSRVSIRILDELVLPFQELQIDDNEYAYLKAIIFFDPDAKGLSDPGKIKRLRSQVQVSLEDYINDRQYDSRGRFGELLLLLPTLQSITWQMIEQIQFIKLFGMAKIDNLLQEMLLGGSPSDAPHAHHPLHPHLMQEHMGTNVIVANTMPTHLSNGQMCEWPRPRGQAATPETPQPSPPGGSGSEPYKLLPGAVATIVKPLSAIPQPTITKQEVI
Summary of the method: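 Activity of an exogenous HNF4a–Gal4 fusion scored as induced GAL4-UAS reporter transcripts after 24 h chemical exposure of transfected human HepG2 cells. Read-out via RT-PCR with 6-FAM labelling and capillary electrophoresis; rise over DMSO baseline.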

[8] = ATG_VDRE_CIS: Attagene CIS-FACTORIAL HepG2 Assay for human Vitamin D Receptor Element (VDRE) (AID 2282968; active = hit-call score of the fitted dose curve at least 0.9, where 1 is the maximum; inactive = score below 0.9); details: HepG2 VDRE cis-reporter transcription, actives raise or lower the signal
Summary of the method: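 Readout is VDRE-driven reporter mRNA reflecting endogenous factor activity in human HepG2 cells, sampled 24 h post-dose. Quantification used labelled RT-PCR products separated by capillary electrophoresis; bidirectional analysis relative to DMSO.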

[9] = molecular target: Estrogen receptor (Homo sapiens) (UniProt P03372); experiment: ATG_ERa_TRANS: Attagene TRANS-FACTORIAL HepG2 Assay for human Estrogen Receptor alpha (ERa) (AID 2282970); details: HepG2 Attagene TRANS ERa GAL4 reporter, mRNA
Estrogen receptor (Homo sapiens), sequence (P03372 whole entry, looked up, the tested form may be a part): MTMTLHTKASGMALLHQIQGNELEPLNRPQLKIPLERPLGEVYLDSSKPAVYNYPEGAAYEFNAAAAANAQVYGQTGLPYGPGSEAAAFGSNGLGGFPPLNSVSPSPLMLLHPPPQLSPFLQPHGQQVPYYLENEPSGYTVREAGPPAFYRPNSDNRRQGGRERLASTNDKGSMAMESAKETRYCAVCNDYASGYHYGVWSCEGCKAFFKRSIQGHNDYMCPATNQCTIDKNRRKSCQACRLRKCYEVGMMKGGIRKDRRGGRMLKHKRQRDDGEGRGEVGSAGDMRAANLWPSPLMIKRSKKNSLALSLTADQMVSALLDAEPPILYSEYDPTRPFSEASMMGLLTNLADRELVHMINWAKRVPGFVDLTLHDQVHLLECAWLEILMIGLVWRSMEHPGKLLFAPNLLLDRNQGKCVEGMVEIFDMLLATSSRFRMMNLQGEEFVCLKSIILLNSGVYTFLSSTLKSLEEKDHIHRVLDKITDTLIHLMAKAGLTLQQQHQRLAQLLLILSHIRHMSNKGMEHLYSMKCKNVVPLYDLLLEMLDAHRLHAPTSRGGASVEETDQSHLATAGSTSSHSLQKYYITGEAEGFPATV
Summary of the method: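 Reporter transcripts were measured 24 h after dosing by RT-PCR with fluorescent primer extension and capillary electrophoresis. The system is transiently transfected HepG2 expressing exogenous NR-Gal4 chimeras driving GAL4-UAS reporters; DMSO is the baseline.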

[10] = molecular target: Steroid hormone receptor ERR1 (Homo sapiens) (UniProt P11474); experiment: ATG_ERRa_TRANS: Attagene TRANS-FACTORIAL HepG2 Assay for human Estrogen-Related Receptor alpha (ERRa) (AID 2282971); details: HepG2 Attagene TRANS reporter, ERRa transactivation
Steroid hormone receptor ERR1 (Homo sapiens), sequence (P11474 whole entry, looked up, the tested form may be a part): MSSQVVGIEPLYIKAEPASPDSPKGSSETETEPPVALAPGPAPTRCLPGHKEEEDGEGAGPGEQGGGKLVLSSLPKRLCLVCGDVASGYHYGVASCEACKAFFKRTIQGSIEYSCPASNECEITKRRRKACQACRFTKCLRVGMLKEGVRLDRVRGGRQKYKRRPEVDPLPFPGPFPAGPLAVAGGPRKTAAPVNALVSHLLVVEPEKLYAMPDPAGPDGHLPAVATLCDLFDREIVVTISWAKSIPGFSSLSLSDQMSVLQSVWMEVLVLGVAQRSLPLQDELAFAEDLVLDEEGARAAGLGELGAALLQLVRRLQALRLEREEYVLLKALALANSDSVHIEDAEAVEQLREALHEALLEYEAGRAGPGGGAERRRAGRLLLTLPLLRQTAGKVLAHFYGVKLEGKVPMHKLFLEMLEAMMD
Summary of the method: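 Reporter transcripts from ERRa-Gal4 chimera activity measured in transiently transfected human HepG2 cells 24 hours after dosing, using RT-PCR with 6-FAM primer extension, HpaI digestion and capillary electrophoresis; DMSO is baseline.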

[11] = molecular target: Estrogen-related receptor gamma (Homo sapiens) (UniProt P62508); experiment: ATG_ERRg_TRANS: Attagene TRANS-FACTORIAL HepG2 Assay for human Estrogen-Related Receptor gamma (ERRg) (AID 2282977); details: HepG2 Attagene TRANS reporter, ERRg transactivation;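 note: hits increase reporter signal over DMSO so potencies reflect activators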
Estrogen-related receptor gamma (Homo sapiens), sequence (P62508 whole entry, looked up, the tested form may be a part): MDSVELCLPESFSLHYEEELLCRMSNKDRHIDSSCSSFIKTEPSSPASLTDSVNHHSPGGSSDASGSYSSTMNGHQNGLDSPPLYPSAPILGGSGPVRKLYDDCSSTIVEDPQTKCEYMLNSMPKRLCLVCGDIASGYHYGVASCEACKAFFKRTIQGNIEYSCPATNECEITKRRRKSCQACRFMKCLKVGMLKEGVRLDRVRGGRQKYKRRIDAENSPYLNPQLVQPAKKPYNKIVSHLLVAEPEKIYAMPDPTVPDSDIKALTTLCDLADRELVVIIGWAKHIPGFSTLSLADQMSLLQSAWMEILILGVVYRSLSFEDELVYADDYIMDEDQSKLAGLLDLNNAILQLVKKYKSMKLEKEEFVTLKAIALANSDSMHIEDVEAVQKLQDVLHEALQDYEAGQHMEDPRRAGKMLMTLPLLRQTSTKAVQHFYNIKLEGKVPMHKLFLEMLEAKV
Summary of the method: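 Exogenous NR-Gal4 chimera activity measured as reporter transcript induction after 24 h in transiently transfected HepG2 cells. RNA reverse-transcribed, PCR-amplified, 6-FAM-labelled and resolved by capillary electrophoresis; increase over DMSO baseline.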

[12] = molecular target: Glucocorticoid receptor (Homo sapiens) (UniProt P04150); experiment: ATG_GR_TRANS: Attagene TRANS-FACTORIAL HepG2 Assay for human Glucocorticoid Receptor (GR) (AID 2282978); details: HepG2 Attagene TRANS GR reporter, mRNA transcription;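 note: activators score as hits since higher reporter transcript over DMSO is fitted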
Glucocorticoid receptor (Homo sapiens), sequence (P04150 whole entry, looked up, the tested form may be a part): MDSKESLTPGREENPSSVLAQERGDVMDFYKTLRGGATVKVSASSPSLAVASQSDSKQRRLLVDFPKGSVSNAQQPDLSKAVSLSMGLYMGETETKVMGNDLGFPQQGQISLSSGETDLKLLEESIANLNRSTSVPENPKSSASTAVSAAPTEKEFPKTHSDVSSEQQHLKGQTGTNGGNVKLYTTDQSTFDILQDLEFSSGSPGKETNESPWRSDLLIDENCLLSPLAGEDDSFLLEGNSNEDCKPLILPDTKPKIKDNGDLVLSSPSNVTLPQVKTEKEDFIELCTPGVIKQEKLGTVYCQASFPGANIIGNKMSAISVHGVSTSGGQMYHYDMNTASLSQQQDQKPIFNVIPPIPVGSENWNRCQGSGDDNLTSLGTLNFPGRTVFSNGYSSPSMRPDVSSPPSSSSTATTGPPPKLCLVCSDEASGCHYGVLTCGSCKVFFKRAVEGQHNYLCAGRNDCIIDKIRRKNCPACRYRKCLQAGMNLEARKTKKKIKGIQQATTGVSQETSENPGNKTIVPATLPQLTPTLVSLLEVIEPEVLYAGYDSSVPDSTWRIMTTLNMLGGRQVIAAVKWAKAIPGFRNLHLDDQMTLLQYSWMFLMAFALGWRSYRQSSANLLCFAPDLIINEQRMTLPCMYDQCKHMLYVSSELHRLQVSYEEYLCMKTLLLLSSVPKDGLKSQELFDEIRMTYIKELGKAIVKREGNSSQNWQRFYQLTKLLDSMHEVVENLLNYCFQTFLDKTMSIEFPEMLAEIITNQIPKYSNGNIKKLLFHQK
Summary of the method: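 HepG2 transient transfection, multiple reporter units, GAL4-UAS under NR-GAL4 chimera control. 24 h treatment. Reporter mRNA by RT-PCR/CE fluorescence, DMSO as negative control.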

[13] = molecular target: Oxysterols receptor LXR-beta (Homo sapiens) (UniProt P55055); experiment: ATG_LXRb_TRANS: Attagene TRANS-FACTORIAL HepG2 Assay for human Liver X Receptor beta (LXRb) (AID 2282981); details: HepG2 Attagene TRANS GAL4-LXRb reporter, mRNA
Oxysterols receptor LXR-beta (Homo sapiens), sequence (P55055 whole entry, looked up, the tested form may be a part): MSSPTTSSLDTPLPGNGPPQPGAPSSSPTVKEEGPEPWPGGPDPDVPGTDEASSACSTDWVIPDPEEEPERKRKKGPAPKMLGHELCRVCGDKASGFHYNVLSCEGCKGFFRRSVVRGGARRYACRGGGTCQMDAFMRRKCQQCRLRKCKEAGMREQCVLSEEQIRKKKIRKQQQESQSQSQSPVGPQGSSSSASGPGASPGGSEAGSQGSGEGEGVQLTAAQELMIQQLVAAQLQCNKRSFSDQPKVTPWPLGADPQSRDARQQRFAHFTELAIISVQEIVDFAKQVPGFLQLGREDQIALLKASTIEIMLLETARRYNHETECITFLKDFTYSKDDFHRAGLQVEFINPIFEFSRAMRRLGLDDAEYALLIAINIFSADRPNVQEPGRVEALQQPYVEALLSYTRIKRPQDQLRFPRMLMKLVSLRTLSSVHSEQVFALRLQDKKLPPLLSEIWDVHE
Summary of the method: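 After 24 h chemical treatment of transfected HepG2 cells carrying exogenous NR-Gal4 chimeras, reporter mRNA was quantified by fluorescent RT-PCR and capillary electrophoresis; activity taken as increase over DMSO controls.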

[14] = ATG_M_32_TRANS: Attagene TRANS-FACTORIAL HepG2 Assay for M32 Transcription Factor (Internal Marker) (AID 2282984); details: HepG2 Attagene TRANS M32 internal marker reporter
Summary of the method: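 Internal background reporter in transfected HepG2: after 24 h chemical exposure, RNA reverse-transcribed, reporter cDNA amplified, fluorescently labelled and HpaI-cut, then sized by capillary electrophoresis. Gain of signal fitted against DMSO control.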

[15] = molecular target: Oxysterols receptor LXR-alpha (Homo sapiens) (UniProt Q13133); experiment: ATG_LXRa_TRANS: Attagene TRANS-FACTORIAL HepG2 Assay for human Liver X Receptor alpha (LXRa) (AID 2282980); details: HepG2 Attagene TRANS reporter, LXRa transactivation
Oxysterols receptor LXR-alpha (Homo sapiens), sequence (Q13133 whole entry, looked up, the tested form may be a part): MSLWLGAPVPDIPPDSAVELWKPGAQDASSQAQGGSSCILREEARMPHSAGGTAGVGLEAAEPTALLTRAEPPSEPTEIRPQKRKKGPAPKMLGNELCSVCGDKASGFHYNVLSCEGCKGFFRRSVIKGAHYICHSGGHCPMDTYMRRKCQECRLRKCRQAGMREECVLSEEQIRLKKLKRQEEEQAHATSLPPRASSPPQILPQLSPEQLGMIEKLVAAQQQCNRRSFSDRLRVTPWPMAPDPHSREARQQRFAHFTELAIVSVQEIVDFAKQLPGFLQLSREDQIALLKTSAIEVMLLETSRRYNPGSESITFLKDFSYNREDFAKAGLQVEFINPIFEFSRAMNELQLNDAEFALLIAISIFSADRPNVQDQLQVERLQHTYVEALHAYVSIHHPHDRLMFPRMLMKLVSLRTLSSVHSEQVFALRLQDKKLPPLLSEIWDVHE
Summary of the method: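 Chemical-induced reporter mRNA measured by RT-PCR with fluorescent labelling and capillary electrophoresis after 24 h dosing of transiently transfected HepG2 cells expressing exogenous NR-Gal4 chimeras; increases scored against DMSO baseline.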

[16] = ATG_M_06_TRANS: Attagene TRANS-FACTORIAL HepG2 Assay for M06 Transcription Factor (Internal Marker) (AID 2282983); details: HepG2 Attagene TRANS M06 internal marker reporter;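 note: reporter transcript level by RT-PCR then capillary electrophoresis fluorescence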
Summary of the method: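 Background-control reporter readout: after 24 h chemical exposure of transiently transfected HepG2 (GAL4-UAS reporter units), mRNA quantified by RT-PCR with fluorescent labeling and capillary electrophoresis. Gain-of-signal fitting against DMSO baseline.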

[17] = molecular target: Nuclear receptor subfamily 4 group A member 2 (Homo sapiens) (UniProt P43354); experiment: ATG_NURR1_TRANS: Attagene TRANS-FACTORIAL HepG2 Assay for human Nuclear Receptor Related Protein 1 (NURR1) (AID 2282985); details: HepG2 Attagene TRANS reporter, mRNA readout
Nuclear receptor subfamily 4 group A member 2 (Homo sapiens), sequence (P43354 whole entry, looked up, the tested form may be a part): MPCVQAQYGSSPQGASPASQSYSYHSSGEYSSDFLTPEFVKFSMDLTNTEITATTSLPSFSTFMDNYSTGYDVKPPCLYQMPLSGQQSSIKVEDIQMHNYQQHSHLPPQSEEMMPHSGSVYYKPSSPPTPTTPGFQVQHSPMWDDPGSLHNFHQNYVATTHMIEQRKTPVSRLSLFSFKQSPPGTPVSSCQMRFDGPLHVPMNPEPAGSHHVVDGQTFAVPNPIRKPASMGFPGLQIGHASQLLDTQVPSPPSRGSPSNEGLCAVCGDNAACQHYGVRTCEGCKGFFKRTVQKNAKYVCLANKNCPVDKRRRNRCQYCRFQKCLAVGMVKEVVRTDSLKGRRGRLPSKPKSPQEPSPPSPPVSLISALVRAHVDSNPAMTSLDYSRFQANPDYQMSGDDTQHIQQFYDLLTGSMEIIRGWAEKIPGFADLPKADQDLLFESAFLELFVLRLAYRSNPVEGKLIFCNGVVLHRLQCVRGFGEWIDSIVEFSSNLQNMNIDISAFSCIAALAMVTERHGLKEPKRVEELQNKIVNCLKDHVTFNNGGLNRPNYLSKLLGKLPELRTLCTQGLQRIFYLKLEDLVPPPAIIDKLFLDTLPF
Summary of the method: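 Reporter transcript induction, measured by RT-PCR with fluorescent labelling, HpaI digestion and capillary electrophoresis, after 24 hr dosing of human HepG2 cells transiently expressing an exogenous NR-Gal4 fusion with GAL4-UAS-driven reporters; DMSO as baseline.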

[18] = molecular target: Bile acid receptor (Homo sapiens) (UniProt Q96RI1); experiment: ATG_FXR_TRANS: Attagene TRANS-FACTORIAL HepG2 Assay for Farnesoid X Receptor (FXR) (AID 2282979); details: HepG2 Attagene TRANS FXR-GAL4 reporter transcription;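 note: hits raise reporter mRNA above DMSO so AC50 marks FXR activation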
Summary of the method: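 Reporter transcripts from transfected HepG2 cells were measured 24 h after dosing, using RT-PCR with capillary electrophoresis of 6-FAM-labelled fragments. The read-out reflects activity of exogenous FXR-Gal4 chimera on GAL4-UAS units, with induction relative to DMSO.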

Measured: AC50

CC(C)[C@H](C(=O)O[C@H](C#N)c1cccc(Oc2ccccc2)c1)c1ccc(Cl)cc1
inactive: [1] | [2] | [3] | [4] | [5] | [6] | [7]

CCCCOC(=O)[C@@H](C)Oc1ccc(Oc2ccc(C#N)cc2F)cc1
not listed: [6] | [7] | [15] | [16] | [17] | [18]
inactive: all other assays above

CCOC(=O)CC(SP(=O)(OC)OC)C(=O)OCC (stereo not given)
inactive: [1] | [2] | [3] | [4] | [5] | [6] | [12] | [13]

CNC(=O)ON=C(SC)C(=O)N(C)C
active: [4] 40.5 µM
inactive: [1] | [8] | [3] | [9] | [10] | [5] | [11] | [13] | [7]

CC1=NNC(=O)N(/N=C/c2cccnc2)C1
not listed: [3] | [5] | [6] | [9] | [10] | [12] | [18]
inactive: all other assays above

CC(Oc1cccc(Cl)c1)C(=O)O (stereo not given)
inactive: [1] | [2] | [8] | [4] | [5] | [6] | [12] | [13] | [14] | [17]

CC(C1CC1)C(O)(Cn1cncn1)c1ccc(Cl)cc1 (stereo not given)
inactive: [1] | [2] | [8] | [4] | [5] | [13] | [14] | [17]

C#CC(C)(C)NC(=O)c1cc(Cl)cc(Cl)c1
active: [8] 29.3 µM
not listed: [7] | [9] | [10] | [11] | [12] | [18]
inactive: all other assays above

Cc1ccn2nc(S(=O)(=O)Nc3c(F)cccc3F)nc2n1
inactive: [1] | [2] | [8] | [3] | [4] | [11] | [18] | [13] | [16] | [14]

CCCOc1nn(C(=O)NS(=O)(=O)c2ccccc2C(=O)OC)c(=O)n1C
inactive: [1] | [2] | [8] | [3] | [4] | [5] | [12] | [13] | [7] | [17]

CCOP(=S)(OCC)SCCSCC
inactive: [1] | [2] | [3] | [4] | [6] | [13] | [7] | [16]

CCOP(=S)(OCC)OC(Cl)C(Cl)(Cl)Cl (stereo not given)
active: [8] 50 µM
not listed: [5] | [9] | [10] | [12] | [15] | [18]
inactive: all other assays above

CCOP(=S)(OCC)Oc1ccc2c(C)c(Cl)c(=O)oc2c1
not listed: [6] | [7] | [8] | [9] | [18]
inactive: all other assays above

Cc1cc(C2CC2)nc(Nc2ccccc2)n1
active: [2] 50 µM | [8] 28.6 µM | [4] 31.6 µM
not listed: [5] | [6] | [10] | [11] | [12]
inactive: all other assays above

O=C(O)c1cc(Oc2ccc(C(F)(F)F)cc2Cl)ccc1[N+](=O)[O-]
inactive: [1] | [2] | [10] | [4] | [5] | [6] | [12] | [13] | [7] | [14]

CNc1cnn(-c2cccc(C(F)(F)F)c2)c(=O)c1Cl
active: [8] 13.6 µM
inactive: [1] | [2] | [3] | [4] | [6] | [12] | [15] | [13] | [16]

CSc1nc(NC(C)C)nc(NC(C)C)n1
active: [8] 10.3 µM
not listed: [2] | [7] | [11] | [12] | [15] | [16] | [18]
inactive: all other assays above
